From PubChem
BoNT A protease: inhibitors of Botulinum neurotoxin A light chain protease. inhibition, % at 10 µM. multiplex microsphere protease substrate cleavage, flow cytometry. AID 588499. hit rate 0.17% among 360,000
Autofluor counter: counter-screen for toxin protease inhibitors: compound fluorescence; hit rate 3.1% among 360,000; fluorescence intensity (test concentration not listed); compound autofluorescence counterscreen, microsphere flow cytometry; hits give high values; in the data active = fluorescence intensity above about 16000; inconclusive = no clear call, values can overlap the other calls
Anthrax LF prot: anthrax lethal factor protease inhibition; multiplex microsphere protease cleavage assay, LF; inhibition, % at 10 µM; hit rate 0.12% among 360,000
Target sequence (P15917 whole entry, looked up): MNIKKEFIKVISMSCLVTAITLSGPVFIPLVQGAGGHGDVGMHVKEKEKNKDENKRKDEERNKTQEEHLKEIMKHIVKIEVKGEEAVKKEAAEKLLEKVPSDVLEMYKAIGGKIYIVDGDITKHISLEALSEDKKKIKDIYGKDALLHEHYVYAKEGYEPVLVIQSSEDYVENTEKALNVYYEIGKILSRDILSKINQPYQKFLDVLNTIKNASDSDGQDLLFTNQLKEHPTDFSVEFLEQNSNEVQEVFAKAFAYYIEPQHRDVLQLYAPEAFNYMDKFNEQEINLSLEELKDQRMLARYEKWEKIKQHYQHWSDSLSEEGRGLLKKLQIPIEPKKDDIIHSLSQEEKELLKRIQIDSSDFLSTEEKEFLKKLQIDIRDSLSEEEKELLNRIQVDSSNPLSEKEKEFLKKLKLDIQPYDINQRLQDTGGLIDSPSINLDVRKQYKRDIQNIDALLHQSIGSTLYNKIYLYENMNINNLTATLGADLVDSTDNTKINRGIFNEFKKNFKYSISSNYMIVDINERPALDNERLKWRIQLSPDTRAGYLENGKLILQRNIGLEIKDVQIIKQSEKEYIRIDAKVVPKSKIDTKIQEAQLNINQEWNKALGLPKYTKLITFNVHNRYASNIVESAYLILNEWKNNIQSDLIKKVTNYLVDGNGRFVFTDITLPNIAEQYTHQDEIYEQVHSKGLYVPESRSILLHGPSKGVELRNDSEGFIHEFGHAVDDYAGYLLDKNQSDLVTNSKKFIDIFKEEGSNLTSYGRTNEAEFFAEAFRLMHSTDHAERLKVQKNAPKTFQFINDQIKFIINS
DUSP3 inh: DUSP3 (human) phosphatase inhibition | P51452 | recombinant VHR phosphatase, pNPP absorbance | inhibition, % at 13.3 µM | hit rate 0.52% among 290,000; in the data active = inhibition above about 50%
SARS 3CLpro inh: SARS-CoV 3CLpro protease inhibition; P0C6X7; recombinant SARS-CoV 3CLpro, quenched FRET peptide cleavage; inhibition, % at 6 µM; hit rate 0.14% among 290,000; in the data active = inhibition above about 12%
BoNT-F LC inh: inhibitors of Botulinum neurotoxin F light chain protease; Multiplex microsphere protease cleavage assay, flow cytometry; inhibition, % at 10 µM; hit rate 0.22% among 360,000; AID 588497; in the data active = inhibition above about 35%, passing the limit was not always enough; inconclusive = no clear call, values can overlap the other calls
Numbers stand for hits. Only some compounds are listed: those with a hit (about 3.9% of all), similar ones and a draw of the others. Rule as the data show it, unless noted: active = inhibition above about 30%; inconclusive = no clear call, values can overlap the other calls; inactive = below that.

Results for Cc1cccc(OCCCC(=O)NCc2ccco2)c1 ?
BoNT A protease: inconclusive; Autofluor counter: 17050; Anthrax LF prot: inactive; DUSP3 inh: inactive; SARS 3CLpro inh: inactive; BoNT-F LC inh: inactive

What do the screens show for `Cc1ccc(Cl)c(OCCCCN(C)Cc2ccccc2)c1`?
BoNT A protease: inconclusive; Autofluor counter: 22668; Anthrax LF prot: inactive; DUSP3 inh: inactive; SARS 3CLpro inh: inactive; BoNT-F LC inh: inactive

What do the screens show for `CCCSc1cc(=O)n(-c2ccccc2)nc1C(=O)OCC`?
BoNT A protease: inactive; Autofluor counter: 22530; Anthrax LF prot: inactive; DUSP3 inh: inactive; SARS 3CLpro inh: inactive; BoNT-F LC inh: inactive

Results for COC(=O)c1[nH]c2ccccc2c1CN1CCOCC1 ?
BoNT A protease: inactive; Autofluor counter: inactive; Anthrax LF prot: inactive; DUSP3 inh: 56; SARS 3CLpro inh: inactive; BoNT-F LC inh: inactive

How did Cc1cc(C(=O)CSc2nnc(-c3ccccc3F)o2)c(C)n1Cc1cccs1 do in these assays?
BoNT A protease: inactive; Autofluor counter: 20558; Anthrax LF prot: inactive; DUSP3 inh: inactive; SARS 3CLpro inh: inactive; BoNT-F LC inh: inactive

What do the screens show for `Cc1ccccc1Cc1c(C)nc2nc(SCC(=O)NCCCN3CCCCC3)nn2c1C`?
BoNT A protease: inactive; Autofluor counter: inactive; Anthrax LF prot: inactive; DUSP3 inh: 57.6; SARS 3CLpro inh: inactive; BoNT-F LC inh: inactive

Results for O=c1c2ccccc2c2ccccc2c(=O)n1Nc1ccccc1 ?
BoNT A protease: inactive; Autofluor counter: inactive; Anthrax LF prot: inactive; BoNT-F LC inh: inactive

Results for CCOC(=O)c1ccc(-c2ccc(/C=N/NC(=O)c3cncc(Br)c3)o2)cc1 ?
BoNT A protease: inactive; Autofluor counter: inactive; Anthrax LF prot: inactive; DUSP3 inh: inactive; SARS 3CLpro inh: inactive; BoNT-F LC inh: inconclusive

Results for CN(C)c1nc(OCCOC(=O)COc2ccc(Cl)cc2Cl)nc(N(C)C)n1 ?
BoNT A protease: inactive; Autofluor counter: 21324; Anthrax LF prot: inactive; DUSP3 inh: inactive; SARS 3CLpro inh: inactive; BoNT-F LC inh: inactive

What do the screens show for `CCN(C(=O)CN1C(=O)COc2ccc(S(=O)(=O)N3CCCCCC3)cc21)c1cccc(C)c1`?
BoNT A protease: inactive; Autofluor counter: inactive; Anthrax LF prot: inactive; DUSP3 inh: inactive; SARS 3CLpro inh: inactive; BoNT-F LC inh: inactive

How did O=C(O)c1[nH]c2ccccc2c1CC(=O)N1CCN(c2ccccc2)CC1 do in these assays?
BoNT A protease: inactive; Autofluor counter: inactive; Anthrax LF prot: inactive; DUSP3 inh: inactive; SARS 3CLpro inh: inactive; BoNT-F LC inh: inactive

Results for Cc1nc2ccc(NC(=S)NC(C)C)cc2nc1C ?
BoNT A protease: inactive; Autofluor counter: 22287; Anthrax LF prot: inactive; DUSP3 inh: inactive; SARS 3CLpro inh: inactive; BoNT-F LC inh: inactive

Results for O=C(CSc1nnc2c(n1)[nH]c1ccccc12)Nc1ccc2c(c1)OCO2 ?
BoNT A protease: inconclusive; Autofluor counter: 21923; Anthrax LF prot: inactive; DUSP3 inh: inactive; SARS 3CLpro inh: inactive; BoNT-F LC inh: inactive

Results for O=C(COC(=O)CCc1nc2ccccc2c(=O)[nH]1)Nc1ccccc1 ?
BoNT A protease: inactive; Autofluor counter: inactive; Anthrax LF prot: inactive; BoNT-F LC inh: inactive

What do the screens show for `Cc1cc(C)c(C#N)c(SCc2ccc(C(=O)O)cc2)n1`?
BoNT A protease: inactive; Autofluor counter: inactive; Anthrax LF prot: 32; DUSP3 inh: inactive; SARS 3CLpro inh: inactive; BoNT-F LC inh: inconclusive

How did COc1cc(C(=O)N2CCC(NC(=O)C(Cc3ccc(C(C)C)cc3)NC(C)=O)CC2)cc(OC)c1OC (stereo not drawn) do in these assays?
BoNT A protease: inactive; Autofluor counter: inactive; Anthrax LF prot: inactive; DUSP3 inh: inactive; SARS 3CLpro inh: inactive; BoNT-F LC inh: inactive

Results for CC1(C)OC(=O)N(c2ccccn2)C1(C)O (stereo not drawn) ?
BoNT A protease: inactive; Autofluor counter: inactive; Anthrax LF prot: inactive; DUSP3 inh: inactive; SARS 3CLpro inh: inactive; BoNT-F LC inh: inactive

How did Nc1ccc2oc3ccccc3c2c1 do in these assays?
BoNT A protease: inactive; Autofluor counter: inactive; Anthrax LF prot: inactive; DUSP3 inh: inactive; SARS 3CLpro inh: inactive; BoNT-F LC inh: inactive

Results for COC(=O)c1cc(NC(=O)CSc2nncn2C)cc(C(=O)OC)c1 ?
BoNT A protease: inactive; Autofluor counter: 20871; Anthrax LF prot: inactive; DUSP3 inh: inactive; SARS 3CLpro inh: inactive; BoNT-F LC inh: inactive

How did CCOc1ccc(-c2nc(C#N)c(N3CCN(CC)CC3)o2)cc1 do in these assays?
BoNT A protease: inconclusive; Autofluor counter: 19650; Anthrax LF prot: inactive; DUSP3 inh: inactive; SARS 3CLpro inh: inactive; BoNT-F LC inh: inactive

How did COc1ccccc1CC(NC(C)=O)C(=O)N1CCN(C(=O)c2cccs2)CC1 (stereo not drawn) do in these assays?
BoNT A protease: inactive; Autofluor counter: inactive; Anthrax LF prot: inactive; DUSP3 inh: inactive; SARS 3CLpro inh: inactive; BoNT-F LC inh: inactive

Results for CS(=O)(=O)N(CC(=O)NCCc1ccccc1)C1CCCCC1 ?
BoNT A protease: inactive; Autofluor counter: 18975; Anthrax LF prot: inactive; DUSP3 inh: inactive; SARS 3CLpro inh: inactive; BoNT-F LC inh: inactive

What do the screens show for `O=C1C(=O)N(CCCn2ccnc2)C(c2cccnc2)/C1=C(/O)c1ccc(F)cc1` (stereo not drawn)?
BoNT A protease: inactive; Autofluor counter: 23173; Anthrax LF prot: inactive; DUSP3 inh: inactive; BoNT-F LC inh: inactive

How did CN1CCN(c2ccccc2NC(=O)c2cc3ccccc3o2)CC1 do in these assays?
BoNT A protease: inactive; Autofluor counter: 21317; Anthrax LF prot: inactive; DUSP3 inh: inactive; SARS 3CLpro inh: inactive; BoNT-F LC inh: inactive

Results for NS(=O)(=O)c1ccc(N2C(=O)CCCC2=O)cc1 ?
BoNT A protease: inactive; Autofluor counter: inactive; Anthrax LF prot: inactive; BoNT-F LC inh: inactive

Results for COCCNC(=O)C1CCCN(C(=O)c2cc(-c3ccccc3)cs2)CC1 (stereo not drawn) ?
BoNT A protease: inactive; Autofluor counter: inactive; Anthrax LF prot: inactive; BoNT-F LC inh: inactive

How did COc1cc(Br)cc(CN2CCN(C)CC2)c1O do in these assays?
BoNT A protease: inconclusive; Autofluor counter: 22111; Anthrax LF prot: inactive; DUSP3 inh: inactive; SARS 3CLpro inh: inactive; BoNT-F LC inh: inactive

How did Cc1ccc(N2CC(C(=O)NCCC(C)C)CC2=O)cc1 (stereo not drawn) do in these assays?
BoNT A protease: inactive; Autofluor counter: inactive; Anthrax LF prot: inactive; DUSP3 inh: inactive; SARS 3CLpro inh: inactive; BoNT-F LC inh: inactive

How did O=C(CN1CCN(Cc2ccc3c(c2)OCO3)CC1)NCC(F)(F)F do in these assays?
BoNT A protease: inactive; Autofluor counter: inactive; Anthrax LF prot: inactive; DUSP3 inh: inactive; SARS 3CLpro inh: inactive; BoNT-F LC inh: inactive

What do the screens show for `O=C(CCCN1C(=O)c2ccccc2C1=O)N1CCCCC1`?
BoNT A protease: inactive; Autofluor counter: inactive; Anthrax LF prot: inactive; DUSP3 inh: inactive; SARS 3CLpro inh: inactive; BoNT-F LC inh: inactive

Results for O=c1c2ccccc2ncn1CCCOc1ccccc1[N+](=O)[O-] ?
BoNT A protease: inactive; Autofluor counter: 20774; Anthrax LF prot: inactive; DUSP3 inh: inactive; SARS 3CLpro inh: inactive; BoNT-F LC inh: inactive
